Inconclusive results are not listed. The source made the active and inactive calls. The calls were made as follows: active = hit-call score of the fitted dose curve at least 0.9, where 1 is the maximum; inconclusive = response in the unintended direction; inactive = score below 0.9.
How the values were obtained:
[1] = Tanguay_ZF_120hpf_SWIM_legacy: (Legacy) Oregon State University Tanguay Lab 120 Hour Post-fertilization zebrafish Assay for Swim Bladder Malformation (AID 2283654);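 also: swim bladder malformation in each larva scored yes or no under brightfield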
Summary of the method: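 Static waterborne exposure of single dechorionated Tropical 5D zebrafish embryos, 6–120 hpf, 28C, 0.64% DMSO final. Read-out: swim bladder malformation, present/absent, relative to DMSO negative control; trimethyltin chloride 5uM served as positive control.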

[2] = Tanguay_ZF_120hpf_TRUN_legacy: (Legacy) Oregon State University Tanguay Lab 120 Hour Post-fertilization zebrafish Assay for Truncated Body (AID 2283655)
Summary of the method: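 Dechorionated Tropical 5D wild-type embryos placed singly from 6 hpf and statically exposed to 120 hpf at 28C, final DMSO 0.64%. Truncated body scored as present/absent by brightfield; not scored in dead embryos.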

[3] = read-out: ABC Transporter (ABCB1), ABCB1 (gene 5243); experiment: CLD_ABCB1_6hr: CellzDirect (CLD) Gene Expression Assay for ABC Transporter (ABCB1) at 6 hours (AID 2283659);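 also: hits raise ABCB1 transcript above the DMSO vehicle baseline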
Summary of the method: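 ABCB1 transcript measured by quantitative nuclease protection assay, chemiluminescent read-out, 6 h after dosing human hepatocyte cultures (0.2% DMSO vehicle, daily redosing). Activity fitted as increase over DMSO baseline; cytotoxicity flagged by phase-contrast morphology.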

[4] = test system: Thyroperoxidase (TPO), gene 54314; experiment: CCTE_Simmons_AUR_rTPO: CCTE's Amplex UltraRed Assay for Thyroperoxidase (TPO) Inhibition, Simmons Lab (AID 2283662);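 as to AC50: potency for loss of signal meaning inhibition of peroxidase activity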
Summary of the method: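 Rat thyroid microsomes (5 ug protein) were incubated with test compound (8 concentrations, 5 nM–87.5 uM final, 0.5% DMSO), 25 uM Amplex UltraRed and 300 uM H2O2 in 200 mM phosphate buffer for 30 min at 37C in the dark; fluorescence read at 544/590 nm.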

[5] = read-out: xenobiotic metabolism (CYP1A2), CYP1A2 (gene 1544); experiment: CLD_CYP1A2_6hr: CellzDirect (CLD) Gene Expression Assay for xenobiotic metabolism (CYP1A2) at 6 hours (AID 2283663);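 as to AC50: potency is for induction meaning a rise in mRNA above DMSO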
Summary of the method: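 mRNA levels quantified by quantitative nuclease protection assay with chemiluminescence, 6 h after dosing human primary hepatocyte cultures (two donors) across several concentrations, vehicle 0.2% DMSO. Induction fitted upward versus DMSO; phase-contrast cytotoxicity annotated.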

[6] = read-out: xenobiotic metabolism (CYP2C9), CYP2C9 (gene 1559); experiment: CLD_CYP2C9_6hr: CellzDirect (CLD) Gene Expression Assay for xenobiotic metabolism (CYP2C9) at 6 hours (AID 2283664)
Summary of the method: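 Readout is qNPA chemiluminescence of CYP2C9 mRNA, taken 6 h after dosing of cultured human liver primary cells at several concentrations. Activity is the increase over 0.2% DMSO baseline. Morphology-based cytotoxicity flagged yes/no.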

[7] = read-out: alkyl and aryl transferase (GSTA2), GSTA2 (gene 2939); experiment: CLD_GSTA2_6hr: CellzDirect (CLD) Gene Expression Assay for alkyl and aryl transferase (GSTA2) at 6 hours (AID 2283666)
Summary of the method: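 GSTA2 transcript induction at 6 h, quantified by nuclease protection (qNPA) with chemiluminescent detection, in human liver primary hepatocytes exposed to several compound concentrations with 0.2% DMSO as baseline; phase-contrast morphology annotated apparent cytotoxicity.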

[8] = Tanguay_ZF_120hpf_TR_legacy: (Legacy) Oregon State University Tanguay Lab 120 Hour Post-fertilization zebrafish Assay for Touch Response (AID 2283667)
Summary of the method: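 Readout is presence or absence of touch response in 120 hpf zebrafish larvae, assessed by brightfield observation after continuous static exposure at 28C. Final vehicle was 0.64% (vol/vol) DMSO.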

[9] = read-out: sulfotransferase (SULT2A), SULT2A1 (gene 6822); experiment: CLD_SULT2A_6hr: CellzDirect (CLD) Gene Expression Assay for sulfotransferase (SULT2A) at 6 hours (AID 2283669);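 also: hits raise transcript level above the DMSO vehicle baseline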
Summary of the method: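 Measured 6 h after dosing, SULT2A1 mRNA in human hepatocyte lysates was quantified by S1 nuclease protection with chemiluminescent detection. Increases fitted against 0.2% DMSO vehicle baseline; phase-contrast cytotoxicity recorded yes/no.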

[10] = read-out: xenobiotic metabolism (CYP1A1), CYP1A1 (gene 1543); experiment: CLD_CYP1A1_24hr: CellzDirect (CLD) Gene Expression Assay for xenobiotic metabolism (CYP1A1) at 24 hours (AID 2283673);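 also: CYP1A1 mRNA level by quantitative nuclease protection with chemiluminescence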
Summary of the method: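 Transcript levels were read at 24 h by qNPA chemiluminescence in human liver primary cells. Cells got daily fresh dosing at multiple concentrations (vehicle 0.2% DMSO). Induction fitted upward against DMSO; phase-contrast cytotoxicity annotated.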

[11] = read-out: Broad substrate specificity ATP-binding cassette transporter ABCG2 (Homo sapiens) (UniProt Q9UNQ0); experiment: CLD_ABCG2_6hr: CellzDirect (CLD) Gene Expression Assay for ABC Transporter (ABCG2) at 6 hours (AID 2283660)
Summary of the method: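 ABCG2 mRNA induction measured by qNPA chemiluminescence in human primary hepatocyte cultures, 6 h post-dose. Chemicals tested at several concentrations against a 0.2% DMSO vehicle; positive-direction fit relative to DMSO.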

[12] = read-out: glucuronosyltransferase (UGT1A1), UGT1A1 (gene 54658); experiment: CLD_UGT1A1_6hr: CellzDirect (CLD) Gene Expression Assay for glucuronosyltransferase (UGT1A1) at 6 hours (AID 2283672)
Summary of the method: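 UGT1A1 mRNA induction, read by quantitative nuclease protection assay, 6 h after dosing primary human hepatocytes (two donors, 0.2% DMSO vehicle). Gain of signal fitted relative to vehicle.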

[13] = read-out: xenobiotic metabolism (CYP1A1), CYP1A1 (gene 1543); experiment: CLD_CYP1A1_6hr: CellzDirect (CLD) Gene Expression Assay for xenobiotic metabolism (CYP1A1) at 6 hours (AID 2283661);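 also: potency for transcript induction above DMSO vehicle baseline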
Summary of the method: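 Read-out 6 h post-dose: qNPA chemiluminescent quantitation of transcript induction against 0.2% DMSO. Cells were cultured primary human hepatocytes from two separate donor preparations; phase-contrast morphology annotated apparent cytotoxicity.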

[14] = CCTE_Simmons_CellTiterGLO_HEK293T: Viability Assessment in CCTE's Assays for Thyroperoxidase (TPO) Inhibition, Simmons Lab (AID 2283665);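 as to AC50: cells exposed to compound for 24 h before readout; actives reduce ATP signal below DMSO vehicle meaning cytotoxicity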
Summary of the method: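 Luciferase-coupled ATP content after 24 h exposure gives viability; 8-point series from 5 nM to 87.5 uM final in 0.5% DMSO. Human HEK293T cells, 1% FBS medium, three biological replicates, dichlone positive control.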

[15] = Tanguay_ZF_120hpf_NC_legacy: (Legacy) Oregon State University Tanguay Lab 120 Hour Post-fertilization zebrafish Assay for Notochord and Tail Malformation (AID 2283656)
Summary of the method: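 Binary scoring of notochord distortion by brightfield microscopy; embryos dying were not scored. Wild-type Tropical 5D embryos, chorion removed, exposed singly and statically from 6 to 120 hpf, 28C, sealed, 0.64% DMSO.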

Measured: AC50

Sequence of Broad substrate specificity ATP-binding cassette transporter ABCG2 (Homo sapiens) (Q9UNQ0 whole entry, looked up): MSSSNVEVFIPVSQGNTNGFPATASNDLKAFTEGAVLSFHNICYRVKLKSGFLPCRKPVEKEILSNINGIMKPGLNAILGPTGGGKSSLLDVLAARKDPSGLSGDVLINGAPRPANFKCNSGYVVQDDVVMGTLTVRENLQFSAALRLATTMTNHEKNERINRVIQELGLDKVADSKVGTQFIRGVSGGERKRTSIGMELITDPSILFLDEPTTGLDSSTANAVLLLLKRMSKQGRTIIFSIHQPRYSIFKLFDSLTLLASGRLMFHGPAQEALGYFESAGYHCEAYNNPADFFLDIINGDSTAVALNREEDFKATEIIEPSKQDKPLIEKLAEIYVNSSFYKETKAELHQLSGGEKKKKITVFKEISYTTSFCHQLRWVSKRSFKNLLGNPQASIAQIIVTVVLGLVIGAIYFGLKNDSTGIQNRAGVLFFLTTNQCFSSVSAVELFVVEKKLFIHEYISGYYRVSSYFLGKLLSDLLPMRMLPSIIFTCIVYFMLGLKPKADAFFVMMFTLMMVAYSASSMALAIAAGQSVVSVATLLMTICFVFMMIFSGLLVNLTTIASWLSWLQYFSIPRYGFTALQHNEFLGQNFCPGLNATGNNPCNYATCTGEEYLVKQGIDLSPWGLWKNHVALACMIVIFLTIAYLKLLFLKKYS

CCNP(=S)(OC)O/C(C)=C/C(=O)OC(C)C (centres undefined)
active: [5] 3.56 µM | [10] 3.93 µM
not listed: [11] | [12] | [13] | [14] | [15]
inactive: all other assays above

COc1cc(Cl)c(OC)cc1Cl
inactive: [1] | [3] | [11] | [6] | [7] | [8] | [12] | [10]

CNC(=O)N(C)c1nnc(C(C)(C)C)s1
inactive: [1] | [2] | [3] | [5] | [7] | [8] | [10]
active: [13] 5.79 nM

CCCC(=NOCC)C1=C(O)CC(CC(C)SCC)CC1=O (centres undefined)
inactive: [1] | [2] | [3] | [11] | [8] | [9] | [12] | [10]

COP(=S)(OC)Oc1ccc([N+](=O)[O-])c(C)c1
inactive: [1] | [2] | [3] | [14] | [7] | [8]
active: [4] 5.57 µM | [5] 3.34 µM | [10] 3.97 µM

CCN(CC)C(=O)C(C)Oc1cccc2ccccc12 (centres undefined)
inactive: [1] | [2] | [8] | [10]
active: [4] 26.3 µM | [5] 4.15 µM | [14] 87.8 µM

CC1(C)C(C(=O)OC(C#N)c2cccc(Oc3ccccc3)c2)C1(C)C (centres undefined)
inactive: [1] | [2] | [3] | [5] | [6] | [8] | [10]

CO/N=C(/C1=NOCCO1)c1ccccc1Oc1ncnc(Oc2ccccc2Cl)c1F
inactive: [15] | [3] | [11] | [6] | [7] | [8] | [10]
